An excerpt weighted towards active compounds, which were near 0.43% of everything screened.
aGal spleen mod: inhibitors or activators of human alpha-galactosidase in spleen homogenate; 240,000 compounds, 0.008% hits; Potency, µM (titrated, usually from 80 µM), for the others: at the top dose activity change, negative = inhibition, hits mostly inhibitors; human spleen homogenate, 4MU-alpha-Gal fluorescence, 40 min; AID 2107; P06280;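 also: potency is read from the fitted curve at half-maximal effect; 0% = enzyme with vehicle and -100% = no enzyme basal signal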
Target sequence (P06280 32-429 limits assumed): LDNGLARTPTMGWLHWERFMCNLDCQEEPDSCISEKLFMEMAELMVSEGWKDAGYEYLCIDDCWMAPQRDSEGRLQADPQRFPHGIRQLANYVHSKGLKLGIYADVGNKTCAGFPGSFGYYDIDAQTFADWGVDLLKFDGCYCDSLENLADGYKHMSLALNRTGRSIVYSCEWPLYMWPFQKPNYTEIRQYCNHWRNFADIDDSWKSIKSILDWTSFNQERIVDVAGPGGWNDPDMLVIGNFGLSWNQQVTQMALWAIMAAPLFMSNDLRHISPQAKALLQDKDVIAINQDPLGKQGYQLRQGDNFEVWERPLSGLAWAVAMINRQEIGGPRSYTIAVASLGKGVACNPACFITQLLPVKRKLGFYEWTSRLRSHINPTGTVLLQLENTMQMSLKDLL
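Fluorogenic readout (Ex 365/Em 440 nm) of 4-methylumbelliferone released from 1 mM 4-MU-alpha-galactoside by spleen homogenate, 40 min at 37C, pH 5.0. Data normalized to no-enzyme and enzyme controls; Hill-equation AC50 from compound titrations.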
GAA inh: alpha-glucosidase (human) inhibition; P10253; purified human GAA, 4-MU-alpha-glucoside fluorescence; Potency, µM (highest dose often 76.9 µM), for inactives: at the top dose activity change, negative = inhibition, usual class: inhibitors; 200,000 compounds, 0.005% hits; AID 1466;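 also: potency is read from the fitted curve at half-maximal effect; plate controls were uninhibited enzyme wells for no effect and no-enzyme background for full effect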
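Endpoint fluorogenic read: 20 min room-temperature reaction of 4 nM human alpha-glucosidase with 400 uM 4-methylumbelliferyl-alpha-D-pyranoside, pH 5.0, quenched with 1M NaOH/1M glycine pH 10. AC50 from Hill modeling.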
GAA glycogen mod: inhibitors or activators of human alpha-glucosidase glycogen cleavage; P10253; AID 2100; recombinant GAA, glycogen substrate, Amplex Red glucose oxidase fluorescence; 300,000 compounds, 0.38% hits; Potency, µM (titrated, usually from 76.4 µM), without a hit: top-dose activity change, negative = inhibition, hits mostly inhibitors;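 also: potency is read from the fitted curve at half-maximal effect; 0% = full enzyme reaction and -100% = no-enzyme basal signal; the screen sought inhibitors and activators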
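Recombinant enzyme (4 nM final) with compounds titrated up to 77 uM and bovine liver glycogen (30 ug) in citrate pH 5.0, 0.01% Tween-20, 37 C 40 min. Released glucose detected by Amplex Red/glucose oxidase (Ex 573/Em 610); AC50 from Hill fits.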
GLA inh pH 4.5: alpha-galactosidase A (human) inhibition, pH 4.5; P06280; purified enzyme, 4-MU-alpha-Gal fluorescence, pH 4.5; activity change, negative = inhibition, % at 105 µM; 230,000 tested, under 10 active; AID 1467;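 also: 0% = full activity with enzyme and -100% = basal without enzyme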
aGlu spleen mod: inhibitors or activators of human alpha-glucosidase in spleen homogenate | P10253 | human spleen homogenate, 4-MU-alpha-glucoside fluorescence | Potency, µM (highest dose often 79.9 µM), for the others: top-dose activity change, negative = inhibition, hits mostly inhibitors | 240,000 compounds, 0.006% hits | AID 2112;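 also: potency is read from the fitted curve at half-maximal effect; 0% = enzyme with vehicle and -100% = no enzyme basal signal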
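Human spleen homogenate (1 ug) with 4-methylumbelliferyl-alpha-D-glucopyranoside (1 mM final) in 50 mM citrate/phosphate pH 5.0, 0.01% Tween-20; 40 min at 37 C. Stopped at pH 10; 4-MU fluorescence Ex 365/Em 440 nm; AC50 by Hill fit.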
N370S GC: inhibits or activates N370S mutant glucocerebrosidase; P04062; N370S GC spleen homogenate, 4MU-glucoside fluorescence; Potency, µM (highest dose often 59.4 µM), inactives show top-dose activity change, negative = inhibition, usual class: inhibitors; 330,000 compounds, 0.092% hits; AID 2101;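 also: potency is read from the fitted curve at half-maximal effect; 0% = full enzyme activity and -100% = no enzyme basal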
* hit, by the source's call; [ ] = another dose, or the depositor's remark. Calls follow the shape of the dose curve; as a rule, active = well fitted curve in the direction sought with a large enough effect; inconclusive = small, poorly fitted or top-dose-only effect, or another doubt; inactive = no such curve, though single readings can be large; an effect the other way counts as inactive or inconclusive.

`CCN(CC)CCNC(=O)CCCCn1c(=S)[nH]c2c([nH]c3ccc(OC)cc32)c1=O` gave aGal spleen mod 7.7%, GAA inh -9.9%, GAA glycogen mod 25.1µM*, GLA inh pH 4.5 -15.9, aGlu spleen mod 6.2% and N370S GC -1.5%.
For Cc1c(N=Cc2cccs2)c(=O)n(-c2ccccc2)n1C the results were aGal spleen mod 12.1%, GAA inh -3.5%, GAA glycogen mod 25.1µM*, GLA inh pH 4.5 -10.7, aGlu spleen mod 8.1% and N370S GC -2.9%.
Screening O=C(c1ccc2ncsc2c1)N1CCN(c2ccc(O)cc2)CC1 returned aGal spleen mod 2.5%, GAA inh -2.7%, GAA glycogen mod 9.92µM*, GLA inh pH 4.5 1.2, aGlu spleen mod 1.5% and N370S GC -2.1%.
`COc1ccc(S(=O)(=O)Nc2cc(C(C)C)c(O)cc2C)cc1` gave aGal spleen mod -1.2%, GAA inh -9.2%, GAA glycogen mod 19.8µM*, GLA inh pH 4.5 -6.2, aGlu spleen mod -2.2% and N370S GC 0.3%.
Screening Cc1ccc(S(=O)(=O)Nc2nc(C)c(NC(=O)OCCCl)s2)cc1 returned aGal spleen mod -7.1%, GAA inh -4.0%, GAA glycogen mod 22.2µM*, GLA inh pH 4.5 4.2, aGlu spleen mod -6.0% and N370S GC 4.4%.
Screening Cc1ccn2c(Nc3ccc(C(C)C)cc3)c(-c3cccnc3)nc2c1 returned GAA glycogen mod 15.8µM*.
COc1ccc(/C=C\c2onc(C)c2S(=O)(=O)N2CCC(C(=O)Nc3ccccc3OC)CC2)cc1 was read as GAA glycogen mod -14.5%[76.3 µM].
CCC(C)c1ccc(O)c(N)c1 (centres undefined) was read as aGal spleen mod 12.9%, GAA inh -4.3%, GAA glycogen mod 24.9µM*, GLA inh pH 4.5 4.9, aGlu spleen mod 9.4% and N370S GC -4.2%.
`O=C(O)CCC/C=C\C[C@@H]1C(/C=C/[C@@H](O)COc2cccc(C(F)(F)F)c2)[C@@H](O)C[C@@H]1O` (some centres undefined) gave aGal spleen mod 0.2%, aGlu spleen mod -1.6% and N370S GC 3.5%.
For COc1cc(Cl)ccc1NC(=O)COc1ccccc1C(=O)N1CCN(c2ccc(O)cc2)CC1 the results were aGal spleen mod -1.9%, GAA inh 0.8%, GAA glycogen mod 17.6µM*, GLA inh pH 4.5 2.5, aGlu spleen mod 0.1% and N370S GC 15.1%.
`CCOC(=O)OCC1OC(c2ccccc2)C=CC1OC(=O)OCC` (centres undefined) gave aGal spleen mod 5.5%[17.5 µM], aGlu spleen mod -5.3%[17.4 µM] and N370S GC -12.6%[12.8 µM].
Screening COC(=O)C1=C(C)N(Cc2ccccc2)[C@]23O[C@](C(=O)OC)(C(=O)N2C1c1ccccc1)C(C(=O)OC)C3C(=O)OC (some centres undefined) returned aGal spleen mod 0.6%[17.5 µM], aGlu spleen mod 2.4%[17.4 µM] and N370S GC -1.6%[12.8 µM].
For COc1cccc([C@@H]2Oc3ccc(OC)cc3/C(=N/O[C@@H](C)c3cc(-c4c(C)cc(C)cc4C)no3)[C@@H]2O)c1 the results were aGal spleen mod 8.7%[17.5 µM], aGlu spleen mod -0.8%[17.4 µM] and N370S GC 3.9%[12.8 µM].
For Cc1ccc(S(=O)(=O)NNC(=O)C(=O)NNc2ccccn2)cc1 the results were aGal spleen mod -1.2%, GAA inh 0.4%, GAA glycogen mod 3.52µM*, GLA inh pH 4.5 5.8, aGlu spleen mod -7.7% and N370S GC 4.7%.
`CCOC(=O)Nc1sc(=S)n(C)c1C` gave aGal spleen mod 2.7%, GAA inh 2.5%, GAA glycogen mod 7.88µM*, GLA inh pH 4.5 -4.4, aGlu spleen mod 8.0% and N370S GC 12.5%.
CC(=O)C1=C(c2ccccc2)NC(=S)NC1c1ccc(O)c(O)c1 (centres undefined) was read as aGal spleen mod -1.1%, GAA inh 4.3%, GAA glycogen mod 3.16µM*, GLA inh pH 4.5 -5.5, aGlu spleen mod -0.9% and N370S GC -7.8%.
For N#C/C(=N/Nc1ccc(OC(F)(F)F)cc1)C(N)=S the results were aGal spleen mod -0.4%, GAA inh -17.6%, GAA glycogen mod inconclusive, GLA inh pH 4.5 -4.3, aGlu spleen mod -4.4% and N370S GC -10.6%.
Oc1ccc(/C=N/Nc2ccccc2)cc1 was read as aGal spleen mod -1.8%, GAA inh 7.9%, GAA glycogen mod inconclusive, GLA inh pH 4.5 10.8, aGlu spleen mod 0.7% and N370S GC -1.7%.
CN1c2ccccc2C(C)(C)C12C=Nc1c(ccc3ccccc13)O2 (centres undefined) was read as aGal spleen mod 13.4%, GAA inh 1.2%, GAA glycogen mod 8.5%, GLA inh pH 4.5 -8.1, aGlu spleen mod 5.6% and N370S GC 2.5%.
Screening NNc1ccc2nnc(C(F)(F)C(F)(F)C(F)(F)F)n2n1 returned aGal spleen mod 5.1%, GAA inh 7.9%, GAA glycogen mod 31.6µM*, GLA inh pH 4.5 6.2, aGlu spleen mod 4.1% and N370S GC 12.8%.
Screening O=C1C2=C(C(=O)c3ccccc31)C1O[C@](c3ccsc3)(Cc3ccccc31)O2 returned GAA glycogen mod -2.9%[15.3 µM] and N370S GC 1.4%[12.8 µM].
For Cc1ccc(-c2cnc(NCc3c(F)cccc3Cl)n2C)cc1 the results were GAA glycogen mod 22.4µM*.
`CC(Oc1ccc(F)cc1)C(=O)NCC1(N(C)C)CCCCC1` (centres undefined) gave GAA glycogen mod 4.9%[76.3 µM].
Screening O=C(NNC(=O)c1sccc1-n1cccc1)Nc1ccccc1 returned aGal spleen mod 1.0%, GAA inh 1.2%, GAA glycogen mod 12.6µM*, GLA inh pH 4.5 -15.3, aGlu spleen mod 5.0% and N370S GC 2.9%.
`CNc1nc(NCc2ccccc2)c2ccccc2n1` gave GAA glycogen mod -9.8%[76.3 µM] and N370S GC 28.7%.
Cc1cc(/C=C2/C(=O)NN(c3ccccc3)C2=O)c(C)n1-c1ccc(O)cc1 was read as aGal spleen mod -5.2%, GAA inh -3.7%, GAA glycogen mod 9.4%, GLA inh pH 4.5 -10.7, aGlu spleen mod -7.7% and N370S GC 8.91µM*.
Cn1c(N)c(C(=O)CSc2nc3ccccc3c(=O)n2CCCN2CCOCC2)c(=O)n(C)c1=O was read as aGal spleen mod 6.5%, GAA inh -3.5%, GAA glycogen mod 2.0%, GLA inh pH 4.5 3.2, aGlu spleen mod 9.8% and N370S GC -1.6%.
For COCCN=c1scc(-c2ccco2)n1/N=C/c1ccc(O)c(O)c1O the results were aGal spleen mod -8.3%, GAA inh -3.2%, GAA glycogen mod 2.4%, GLA inh pH 4.5 -10.6, aGlu spleen mod -2.6% and N370S GC -8.5%.

Screening data deposited in PubChem BioAssay by National Center for Advancing Translational Sciences (NCATS).
